{
  "source": "PubChem BioAssay (EPA / NIEHS)",
  "note": "Some structures have more than one record in an assay (separate samples or runs), and their calls can disagree. Activity calls are given as the source filed them. Rule for the calls: active = hit-call score of the fitted dose curve at least 0.9, where 1 is the maximum; inactive = score below 0.9.",
  "data": [
    {"assay": "BSK_SAg_Proliferation: Cell Proliferation Assessment in the BioMAP Diversity Plus: SAg Assay (AID 2283095);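 note: relative cell number as total protein by SRB absorbance in sub-confluent culture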", "conditions": "primary human HUVEC with PBMC", "in_short": "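Human umbilical vein endothelial cells co-cultured with peripheral blood mononuclear cells; total protein measured by sulforhodamine B staining (0.1% SRB after 10% TCA fixation), absorbance at 560 nm, at 96 h. Bidirectional fit against DMSO baseline.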", "values": [
      {"compound": "NC(=S)Nc1ccccc1", "outcome": "inactive"},
      {"compound": "C=CC(=O)OCCCCCC(C)C", "outcome": "inactive"},
      {"compound": "CCC(C)(C)c1ccc(O)c(C(C)(C)CC)c1", "AC50": "7.43 µM (active)"},
      {"compound": "COC(=O)Cc1ccccc1", "outcome": "inactive"},
      {"compound": "CC(=O)OC(c1ccccc1)C(Cl)(Cl)Cl", "note": "(stereo not drawn)", "outcome": "inactive"},
      {"compound": "ClC1=C(Cl)[C@]2(Cl)[C@H]3[C@H]([C@H]4C=C[C@H]3C4)[C@@]1(Cl)C2(Cl)Cl", "AC50": "20 µM (active)"},
      {"compound": "CC1(C)Cc2cccc(O)c2O1", "outcome": "inactive"},
      {"compound": "COc1cc(-c2ccc(N)c(OC)c2)ccc1N", "AC50": "11.8 µM (active)", "outcome": "inactive"},
      {"compound": "C=C(C)C(=O)[O][Sn]([CH2]CCC)([CH2]CCC)[CH2]CCC", "AC50": "0.188 µM (active)"},
      {"compound": "CCOP(=S)(OCC)SCCS(=O)(=O)CC", "outcome": "inactive"},
      {"compound": "O=Cc1cccc(Oc2ccccc2)c1", "outcome": "inactive"},
      {"compound": "Nc1ncc([N+](=O)[O-])s1", "outcome": "inactive"},
      {"compound": "CCOP(=S)(OCC)Oc1nc(Cl)c(Cl)cc1Cl", "AC50": "34.4 µM (active)"},
      {"compound": "C[C@]12CCC(=O)C[C@@H]1CC[C@@H]1[C@@H]2CC[C@]2(C)[C@@H](O)CC[C@@H]12", "outcome": "inactive"},
      {"compound": "CCSC(C)CC1CC(=O)C(C(CC)=NOC/C=C/Cl)=C(O)C1", "note": "(stereo not drawn)", "outcome": "inactive"},
      {"compound": "COC(=O)c1sccc1S(=O)(=O)NC(=O)Nc1nc(C)nc(OC)n1", "outcome": "inactive"},
      {"compound": "COP(=S)(OC)Oc1cc(Cl)c(Cl)cc1Cl", "outcome": "inactive"},
      {"compound": "O=C(O)C(F)(F)C(F)(F)C(F)(F)C(F)(F)C(F)(F)C(F)(F)F", "outcome": "inactive"},
      {"compound": "CCCCC(CC)CO[N+](=O)[O-]", "note": "(stereo not drawn)", "outcome": "inactive"},
      {"compound": "COC[C@H](C)N(C(=O)CCl)c1c(C)csc1C", "outcome": "inactive"},
      {"compound": "CN(C)N=O", "outcome": "inactive"},
      {"compound": "C(=NC1CCCCC1)=NC1CCCCC1", "AC50": "0.499 µM (active)"}
    ]}
  ]
}
